The full ranking holds about 13,000 compounds; the median of “IFI” is about 4, and the highest 2% start at about 17. What follows is part of a selection rich in the highest values, with near analogues and random picks from the rest.

A short description of this assay: GSK_TCMDC: Inhibition Frequency Index (IFI). The number of non-kinase HTS assays where a compound showed > 50 % inhibition, expressed as a percentage of the number of such assays in which the compound was tested. The class given is functional.
In the case of `COc1cc(NCCCNCc2cn(S(=O)(=O)c3ccccc3)c3ccccc23)nc2ccccc12`, the IFI amounted to 8.96%.

Turning to `O=C(NC1CCC(CCN2CCc3ccc(-c4cnccn4)cc3CC2)CC1)c1cccc(-n2cccn2)c1` (centres undefined), the IFI was 5.3%. `CCN(CC)/C(=N\CCCCCC/N=C(\NC(=N)c1ccc(Cl)cc1)N(CC)CC)NC(=N)c1ccc(Cl)cc1` yielded an IFI of 12.2%. On to `OC1=C2C(=Nc3ccccc3SC2c2cccs2)c2ccccc21` (centres undefined), for which the IFI is 3.5%. The figure for `Cc1ccc(CNC(=O)[C@H](Cc2ccccc2)Nc2ccnc(NCC3CCCCC3)n2)cc1` is 11.1%; for `Cc1ccc(NC(=O)c2cnc(N3CCN(c4ccncc4)CC3)c(Cl)c2)cc1` it is 11.9%; for `COc1ccc2c(NN=Cc3ccc(Cl)cc3)ccnc2c1` it is 2.26%. For `CNCCNCc1cccc(-c2ccc(-c3nc4cc(C(F)(F)F)ccc4[nH]3)s2)c1`, the IFI was 8%. In turn, `CC1(C)NC(N)=NC(=N)N1OCCOc1cccc(C(F)(F)F)c1` gave an IFI of 3.7%.

The molecule `O=C(NC(Nc1ccc([N+](=O)[O-])cc1)C(Cl)(Cl)Cl)c1cccc(Cl)c1` (centres undefined) yielded an IFI of 13.9%. The figure for `COc1ccc2nc(C)cc(N/N=C/c3cccc([N+](=O)[O-])c3)c2c1` is 1.42%; for `COc1cccc(-c2cccc(-c3ccc(NC(=O)c4ccc([N+](=O)[O-])o4)cc3)n2)c1` it is 9.52%; for `CC(=O)Nc1ccc(Cl)c(Cl)c1` it is 0%. The figure for `CCN(CC)c1ccc(C(c2ccc(N(CC)CC)cc2)c2ccc([N+](=O)[O-])cc2)cc1` is 4.35%; for `Oc1ccc(CCNc2nc(NCCCOc3cccc(CN4CCCCC4)c3Cl)nc(N3CCNCC3)n2)cc1` it is 4.69%; for `O=C(O)c1cccnc1Sc1ccc(Cl)cc1` it is 0%. The figure for `CCOC(=O)c1ccc(NC(=O)Nc2ccc(-c3cccc(-c4nc5cc(F)ccc5[nH]4)c3)cc2)cc1` is 4.95%.

As for `CC(C)(C)c1ccc(-c2cc(C(=O)N[C@@H](CO)C(=O)O)on2)cc1.CC(C)(C)c1ccc(-c2nocc2C(=O)N[C@@H](CO)C(=O)O)cc1`, the IFI worked out at 0%. The figure for `CN1CCN(CC(=O)Nc2cccc(-c3cccc(-c4nc5ccccc5[nH]4)c3)c2)CC1` is 1.8%. The figure for `Cc1[nH]c(C)c(-c2ccc(-c3ccccc3C(F)(F)F)nc2)c(=O)c1Br` is 0.92%; for `CCCCCCC(N)c1ccc(OCCCOc2ccc(C(N)CCCCCC)cc2)cc1` (centres undefined) it is 24.5%; for `CN(c1ccccc1)c1ccnc(NC(=N)Nc2ccc(Cl)cc2)n1` it is 18.4%.

For the molecule `O=C(Nc1ccc(F)c(C(F)(F)F)c1)NC1CCN(CCCCCNC(=O)C2CC2c2ccc(Cl)c(Cl)c2)CC1` (centres undefined), the IFI came out at 18.5%. `C[C@H](Cc1ccc(C[C@@H](C)NCC(O)c2cc(Cl)c(N)c(Cl)c2)cc1)NCC(O)c1cc(Cl)c(N)c(Cl)c1` (some centres undefined) returned an IFI of 9.35%. The figure for `Cc1cc(-c2cccc(CNCc3ccc(F)cc3)c2)ccc1S(=O)(=O)NCCN1CCCC1` is 12.9%; for `COc1ccc(-c2cccc(NC(=O)c3cccc(Cl)c3)c2)cc1CN1CCNCC1` it is 6.93%; for `O=C(Nc1ccc(Oc2ccc(OC(F)(F)F)cc2)cc1)c1ccco1` it is 5.22%. Take `N#Cc1ccc(NC(=O)Nc2ccc(OC(F)(F)F)cc2)cc1`: the IFI stood at 20.5%.

Consider `NCc1cccc(-c2ccc3ccnc(N)c3c2)c1`, for which the IFI is 2.86%. In the case of `Cc1nn(CC(C)C)c2sc(C(=O)Nc3nc(-c4ccccn4)cs3)cc12`, the IFI was 10%. The figure for `O=S(=O)(Nc1cccc(CCN2CCC(N3CCCCC3)CC2)c1)c1cccc2ccccc12` is 8.06%; for `COc1c(C2CCN(CCCCNC(=O)c3ccc(-c4ccc(Cl)cc4)cc3)CC2)ccc2c1C(C)(C)CCC2(C)C` it is 6.82%. The figure for `COc1ccc2ccccc2c1CCCCN1CCN(CC(c2ccc(F)cc2)N2CCN(C3CCCC3)CC2)CC1` (centres undefined) is 12.8%; for `Cc1cc(N[C@@H](Cc2ccccc2)C(=O)NC2CCCC2)nc(Nc2ccccc2)n1` it is 7.32%; for `Cc1ccc(NC(=O)c2ccc(N3CCN(c4ccncc4)CC3)cc2)cc1F` it is 6.9%. In the case of `N=C(N)Nc1nc(-c2ccc(NC(=N)N3CCC[C@H]3CN3CCCC3)cc2)cs1`, the IFI was determined as 2.17%. The figure for `CCOc1cc2ccccc2cc1CNCCCCCCNCc1cc2ccccc2cc1OCC` is 11.5%; for `CCCCOc1cc(OC)c2ccccc2c1CCNCCCCNCCc1c(OCCCC)cc(OC)c2ccccc12` it is 19.1%; for `Clc1ccc(Nc2nc3nonc3nc2Nc2ccc(Cl)c(Cl)c2)cc1` it is 19.4%. The figure for `CN(c1ccccc1)S(=O)(=O)c1cccc(NC(=O)c2ccc(-n3ccnc3)c([N+](=O)[O-])c2)c1` is 17.2%; for `COc1ccccc1CCNc1ncnc2c1[nH]c1ccc(F)cc12` it is 20.5%; for `Cc1ccc2nc(N/C(N)=N/C(=O)NC3CCCCC3)nc(C)c2c1` it is 3.42%. The figure for `Cc1cc([N+](=O)[O-])ccc1NC(=O)Nc1cccc(C(F)(F)F)c1` is 7.89%.

`O=C(NC1CCC(N2CCC(c3ccccc3C(F)(F)F)CC2)CC1)c1cc2ccccc2[nH]1` (centres undefined): the IFI turned out to be 10.4%. The figure for `O=C(/C=C/c1ccc(C(F)(F)F)cc1)NCCCCCN1CCN(C(=O)Nc2ccc(Cl)c(Cl)c2)CC1` is 13.7%. The figure for `N#Cc1ccc(N2CCN(Cc3cccc(-c4cccc(-c5nc6cc(C(F)(F)F)ccc6[nH]5)c4)c3)CC2)nc1` is 1.92%. The figure for `O=S(=O)(Nc1cc2c(cc1OCCCN1CCCCC1)CCNCC2)c1ccc(-c2ccc(Cl)cc2)cc1` is 11.9%. In turn, `c1ccc(Oc2ccc(Nc3ccnc(Nc4cccc(CNCCCN5CCOCC5)c4)n3)cc2)cc1` yielded an IFI of 7.41%. The figure for `CS(=O)(=O)CCNCc1nc(-c2ccc3c(=O)[nH]cnc3c2)cs1` is 22.6%. The figure for `O=C(Nc1cccc(C(F)(F)F)c1)Nc1ccc(Cl)c(C(F)(F)F)c1` is 16.7%; for `Cc1cccc2nc(-c3cccc(-c4cccc(NC(=O)COc5ccccc5C(N)=O)c4)c3)[nH]c12` it is 6.09%.

The molecule `Cc1c(-c2cccc(C(C)(C)NCCCN3CCCCC3)c2)cnc(N)c1C` returned an IFI of 0.74%. The figure for `Cc1ccc(C(=O)Nc2ccc(Nc3ccnc4cc(-c5ccccn5)ccc34)cc2O)cc1` is 10.3%; for `COc1ccccc1CCN(C)CCN1CCC(NC(=O)c2ccc(-c3ccc(C(F)(F)F)cc3)cc2)CC1` it is 6.19%; for `COc1cc2c(cc1CCNCCCCNCCc1cc3c(cc1OC)CCCC3)CCCC2` it is 15.8%. The figure for `Cc1ccc2[nH]c(-c3cc(-c4ccc(CO)cc4)cnc3N)nc2c1` is 5.51%; for `CCCc1ccc(S(=O)(=O)Nc2ccc3c(c2)CCC3)cc1` it is 2.26%. `CCOC(=O)c1cc2c(CCN3C(=O)c4ccccc4C3=O)cn(C)c2cc1-c1ccncc1` displayed an IFI of 30.4%. The figure for `O=C(Nc1ccc(-c2cccc(-c3nc4cc(C(F)(F)F)ccc4[nH]3)c2)cc1)c1ccncc1` is 6.42%.
